Bioassay records as filed in PubChem BioAssay.
SW480 rereplic – induces DNA re-replication in SW480 colon adenocarcinoma cells; Potency, µM (series often up to 46.1 µM), hits mostly activators; SW480 DNA re-replication, Hoechst DNA content imaging, 48 h; 340,000 compounds, 1.8% hits; further: nearly all actives have a fitted effect of over 55% in size
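Quantitative HTS format with DMSO vehicle controls; 48 hr drug incubation at 37 C, then 40 min Hoechst staining and scanning imager measurement at 405 nm excitation.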
MCF10A rereplic – inducers of DNA re-replication in MCF 10A breast cells. 350,000 compounds, 2.9% hits. Potency, µM (highest dose often 46.1 µM), actives largely listed as activators. MCF 10A DNA re-replication, Hoechst nuclear intensity, 48 h; further: nearly all actives have a fitted effect of over 50% in size
RORg inh – ROR gamma (mouse) transcription inhibition | P51450 | Drosophila S2 Gal4-RORgamma UAS-luciferase reporter, 20 h | Potency, µM (top dose mostly 53.6 µM), most hits filed as inhibitors | 310,000 compounds, 5.4% hits | AID 2551; further: nearly all actives have a fitted effect of over 60% in size
Target sequence (P51450 whole entry, looked up, the tested form may be a part): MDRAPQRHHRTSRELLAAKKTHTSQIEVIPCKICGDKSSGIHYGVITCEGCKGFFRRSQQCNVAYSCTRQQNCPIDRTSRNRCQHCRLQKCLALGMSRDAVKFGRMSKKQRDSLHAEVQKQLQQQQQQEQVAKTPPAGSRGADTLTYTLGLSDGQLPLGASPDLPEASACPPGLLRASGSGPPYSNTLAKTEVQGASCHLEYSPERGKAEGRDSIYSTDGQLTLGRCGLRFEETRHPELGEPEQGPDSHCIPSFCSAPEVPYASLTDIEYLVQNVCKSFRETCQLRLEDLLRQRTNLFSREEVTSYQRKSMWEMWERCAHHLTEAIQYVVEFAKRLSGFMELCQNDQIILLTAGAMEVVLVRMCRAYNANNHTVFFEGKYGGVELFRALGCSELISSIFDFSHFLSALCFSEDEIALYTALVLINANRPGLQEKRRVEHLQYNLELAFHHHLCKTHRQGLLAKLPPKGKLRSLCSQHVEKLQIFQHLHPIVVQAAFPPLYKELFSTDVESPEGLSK
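Luciferase reporter read in Schneider cells carrying Gal4-RORγ (mouse) and UAS-Photinus luciferase; cells given compound 1 h before 700 uM copper sulfate induction, then incubated 20 h at ambient temperature.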
Gal4-VP16 FLuc – counter-screen for ROR gamma inhibitors: Gal4-VP16 reporter | Drosophila S2 Gal4-VP16 UAS-luciferase, luminescence, 20 h | Potency, µM (titrated, usually from 53.6 µM), hits mostly inhibitors | 310,000 compounds, 3.5% hits | AID 2546;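 further: Gal4-VP16 expression switched on by copper sulfate through the metallothionein promoter; nearly all actives have a fitted effect of over 50% in size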
Giardia kill – kills Giardia lamblia; Giardia lamblia trophozoite viability; activity change, % at 7.66 µM, hits read low; 340,000 compounds, 0.15% hits; in the data active means activity change below about -80%; inconclusive means between about -30% and that limit;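 further: parasites exposed to compound for two days anaerobically before the ATP read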
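ATP-content bioluminescence gauges trophozoite survival. Cells (100/well) receive compound and incubate anaerobically for 48 hrs at 37 deg C; detection reagent follows for 15-30 min at room temperature.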
Chronic BCR inh – chronic active BCR signaling inhibition. Potency, µM (doses to about 46.1 µM), usual class: inhibitors. AID 493014. 340,000 compounds, 0.05% hits. ABC-DLBCL IkBa-CBG/CBR reporter, luminescence ratio, 4 h; active means well fitted inhibition curve with a large enough effect in the signal ratio, with a control signal flat, not every such curve was filed as active; inconclusive means small, poorly fitted or top-dose-only effect, or effect the other way, or a change in a side signal; the % refers to the signal ratio
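Compounds up to 46 uM were incubated four hours with TMD8 cells whose green CBG68 luciferase is fused to IkappaBalpha; red CBR luminescence normalised the signal, and concentration-effect curves were fitted to fusion, red and ratio data.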
Large screens that a line does not name were inactive. Sampled rows, rich in hits. Any-hit rate of the full collection: about 8.3%. Unless noted, the call rests on the fitted dose curve; in most records, active means well fitted curve in the direction sought with a large enough effect; inconclusive means small, poorly fitted or top-dose-only effect, or another doubt; inactive means no such curve, though single readings can be large; an effect the other way counts as inactive or inconclusive.

Cc1ccc(NC2=CC(=O)CC(c3ccco3)C2)c(N)c1 (centres undefined)	MCF10A rereplic 10µM, RORg inh inconclusive
COc1ccc(/C=C2\SC(=S)N(c3cccnc3)C2=O)cc1	Chronic BCR inh inconclusive
CCOc1ccc(C(O)(CCC(C)C)C(CN2CCOCC2)c2ccccc2)cc1 (centres undefined)	SW480 rereplic 23.1µM, MCF10A rereplic inconclusive
CCOc1ccc(C(=O)NCC(=O)OCC(=O)Nc2nnc(-c3ccccc3)o2)cc1	none (no result: RORg inh, Gal4-VP16 FLuc)
Cc1cccc(OCCCc2c(C)n[nH]c2C)c1	MCF10A rereplic inconclusive, RORg inh 11µM, Chronic BCR inh inconclusive
Cc1ncsc1CCOC(=O)c1ccc(N2CCOCC2)c([N+](=O)[O-])c1	RORg inh inconclusive, Gal4-VP16 FLuc 3.98µM, Chronic BCR inh inconclusive
Cc1noc(C)c1COc1ccccc1C(=O)NCCc1ccccc1	Chronic BCR inh inconclusive (no result: RORg inh, Gal4-VP16 FLuc)
Cc1cc(=O)[nH]c(NCc2ccccc2)n1	none
COc1cc(C2C(=O)N(C3CCCCC3)CC(=O)N2C2CCCC2)ccc1OC(C)C (centres undefined)	none (no result: SW480 rereplic, MCF10A rereplic, RORg inh, Gal4-VP16 FLuc, Giardia kill)
Cc1cc(C)c(CN2CCC(n3nccc3NC(=O)CCOc3ccccc3)CC2)cc1C	none
Cc1ccc(NC(=S)Nc2cccc3ccccc23)cc1	RORg inh 2µM, Gal4-VP16 FLuc 5.62µM
Cc1ccc(C(=O)C=CNNC(=O)c2ccccc2)cc1	RORg inh 13µM, Gal4-VP16 FLuc 7.1µM, Chronic BCR inh inconclusive
CC(C)=N/N=C1/NC(=O)C(CC(=O)Nc2cc(Cl)ccc2C)S1 (centres undefined)	RORg inh 11.2µM, Gal4-VP16 FLuc inconclusive
COc1ccc(OC)c(-c2nnc3n2N=C(c2ccc(OC)c(OCC4CC4)c2)CS3)c1	SW480 rereplic 2.31µM, MCF10A rereplic inconclusive, Chronic BCR inh inconclusive (no result: RORg inh, Gal4-VP16 FLuc)
COCCn1c(Cc2ccccc2)nnc1SC(C)C(=O)NC1CC1 (centres undefined)	MCF10A rereplic inconclusive, Chronic BCR inh inconclusive (no result: RORg inh, Gal4-VP16 FLuc)
COc1ccc(C=NNC(=O)NN=Cc2ccc(OC)c(OC)c2)cc1OC	none (no result: RORg inh, Gal4-VP16 FLuc, Chronic BCR inh)
CCOc1ccc(C(=O)C(CN2CCOCC2)c2ccccc2)cc1 (centres undefined)	SW480 rereplic 5.2µM, MCF10A rereplic 7.3µM, RORg inh inconclusive, Gal4-VP16 FLuc inconclusive, Chronic BCR inh inconclusive
COc1ccc2nc3c(c([Si](C)(C)C(C)(C)C)c2c1)Cn1c-3cccc1=O	RORg inh 13µM, Gal4-VP16 FLuc 11µM (no result: SW480 rereplic, MCF10A rereplic, Giardia kill, Chronic BCR inh)
CC1=Nc2ccccc2/C1=C\c1sc(Nc2ccc(C)cc2)nc1O	SW480 rereplic 1.3µM, MCF10A rereplic inconclusive, Giardia kill inconclusive, Chronic BCR inh inconclusive
Cc1cc(C)c2nc(N(CCCN(C)C)C(=O)c3ccc4c(c3)OCCO4)sc2c1	SW480 rereplic inconclusive, MCF10A rereplic 18.4µM, Chronic BCR inh inconclusive (no result: RORg inh, Gal4-VP16 FLuc)
O=C(N/N=C/c1ccc2c(c1)OCO2)c1ccc2c(c1)OCO2	Chronic BCR inh inconclusive
COc1cc(NC(=O)CSc2nc(C)cc(C)n2)cc(OC)c1OC	none
COc1ccc(-c2nc3ccccc3c(=O)n2NC(=S)N(C)C)cc1	none
CCN(CC)C(=O)CSc1nc(C)cc(-c2cccs2)c1C#N	RORg inh 10µM
O=[N+]([O-])c1cc(CN2CCOCC2)c2cccnc2c1O	SW480 rereplic inconclusive
N/C(Cc1ccc([N+](=O)[O-])cc1)=N\OC(=O)c1ccccc1Br	RORg inh inconclusive, Gal4-VP16 FLuc 11µM
Cc1[nH]c(=S)sc1Cc1ccc(F)cc1	RORg inh 4µM, Gal4-VP16 FLuc 10µM
Cc1ccc(Nc2cc(=O)oc3ccccc23)c(C)c1	none
CCOc1ccc(CCNC(=O)CCSCc2ccc(Cl)cc2)cc1OCC	none (no result: SW480 rereplic, MCF10A rereplic, RORg inh, Gal4-VP16 FLuc, Giardia kill)
Cc1cc(C)cc(OCC(=O)OC/C(O)=C(\C#N)c2nc3ccccc3[nH]2)c1	SW480 rereplic inconclusive, RORg inh 12.6µM, Gal4-VP16 FLuc 15.8µM
CC(C)C[C@H](NC(=O)N1CCn2c1nc1ccccc12)C(=O)N1CCCCC1	none
COc1ccccc1CNC(=O)COC(=O)c1ccc2c(=O)n3c(nc2c1)CCCCC3	none (no result: RORg inh, Gal4-VP16 FLuc)
FC(F)(F)c1ccc(Cl)c(NC(=S)N/N=C/c2ccccc2C(F)(F)F)c1	RORg inh 0.32µM, Gal4-VP16 FLuc 0.56µM, Chronic BCR inh inconclusive
COc1ccc(C(=O)NC2CCN(C(=S)Nc3ccc(C)cc3)CC2)cc1	MCF10A rereplic inconclusive, Chronic BCR inh inconclusive
N#CCSc1nc2c(c(C3CC=CCC3)c1C#N)CCC2 (centres undefined)	MCF10A rereplic 21µM, Chronic BCR inh inconclusive
CCn1c(=O)c2c(nc3n2CCN3c2ccccc2)n(C)c1=O	none
O=C(CCCN1C(=O)/C(=C\c2ccco2)SC1=S)Nc1ccc(O)cc1C(=O)O	RORg inh 11.2µM, Gal4-VP16 FLuc 14.1µM
CCN1CCN(C(=O)C(=O)c2c(C)[nH]c3ccccc23)CC1	none
CCCCOc1ccc(OCCNC(=O)c2ccco2)cc1	MCF10A rereplic inconclusive
Cc1cccc(C2=NN(c3ccccc3)[C@@H](C(=O)N3CCOC3=O)[C@@H]2c2ccc(Cl)cc2)c1	SW480 rereplic 26µM, MCF10A rereplic 2.3µM, Chronic BCR inh inconclusive
C=CCn1c(SCC(=O)Nc2cc(NC(C)=O)ccc2OC)nnc1-c1ccccn1	none
CC1CCN(CCc2nc3cc(NC(=O)C(C)C)ccc3n2C)CC1	Giardia kill inconclusive
CCOc1ccc(-c2cc(C(=O)N/N=C/c3cccnc3)c3ccccc3n2)cc1	SW480 rereplic 7.31µM, MCF10A rereplic 2.91µM, RORg inh inconclusive, Gal4-VP16 FLuc inconclusive
Cc1ccc(NC(=O)Nc2cccc3ccccc23)cc1	Chronic BCR inh inconclusive
COC(=O)c1ccc(COC(=O)c2[nH]c(C)c(C(C)=O)c2C)o1	RORg inh inconclusive, Gal4-VP16 FLuc 7.9µM, Chronic BCR inh inconclusive
O=C1OCCN1C(=O)[C@H]1[C@H](c2ccccc2)C(c2cccc(Cl)c2)=NN1c1ccccc1	SW480 rereplic 18µM, MCF10A rereplic inconclusive
Cc1[nH]n(-c2ccccc2)c(=O)c1C=Nc1cnc2ccccc2c1	none
c1ccc2c(c1)nc(NCc1ccc3c(c1)OCO3)n2CCN1CCOCC1	Chronic BCR inh inconclusive
CCOCCc1nnc(NC(=O)CCc2ccccc2)s1	none
CCOc1cc2sc(N3CCC(C(=O)Nc4ccc(C(C)C)cc4)CC3)nc2cc1Br	none (no result: SW480 rereplic, MCF10A rereplic, RORg inh, Gal4-VP16 FLuc, Chronic BCR inh)
Cc1ccc(C(c2sc3nc(-c4ccco4)nn3c2O)N2CCN(c3ccc(F)cc3)CC2)cc1 (centres undefined)	none (no result: SW480 rereplic, MCF10A rereplic, RORg inh, Gal4-VP16 FLuc, Giardia kill)
Cc1cccc(N2CCN(C(=S)Nc3ccc4nc(N5CCN(C)CC5)cc(C)c4c3)CC2)c1C	RORg inh 4.5µM, Gal4-VP16 FLuc 4.5µM, Giardia kill -82
Cc1oc2c(c1C(=O)c1ccccc1)C(=O)C(=O)c1ccccc1-2	SW480 rereplic inconclusive, MCF10A rereplic inconclusive, RORg inh 2.82µM, Gal4-VP16 FLuc 3.16µM, Chronic BCR inh inconclusive
O=C(Nc1ccccc1NC(=O)NC1CCCCC1)NC1CCCCC1	SW480 rereplic inconclusive, MCF10A rereplic 3.66µM, Chronic BCR inh inconclusive (no result: Gal4-VP16 FLuc)
COc1ccc(C(CC(=O)c2ccc(C)cc2)C(C#N)C#N)cc1OC (centres undefined)	SW480 rereplic inconclusive, MCF10A rereplic 21µM, RORg inh inconclusive, Gal4-VP16 FLuc inconclusive, Chronic BCR inh inconclusive
